Source: PubChem BioAssay
This is a sample that favours compounds with a hit; in the whole collection about 2.1% have one here.
IDE act: IDE (human) activation, cell-based; P14735; HEK cells, FAbeta-B cleavage, fluorescence polarization; 0% vehicle, 100% cell-free pure enzyme wells; activation, % at 5.96 µM; 340,000 compounds, 0.073% hits; AID 493087;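 active = activation above the mean of all tested compounds plus 3 SD, set per screening campaign, cut at about 17% in these data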
HDAC3 inh: human HDAC3 inhibition. inhibition, % at 8.3 µM. O15379. 320,000 compounds, 0.15% hits. recombinant HDAC3, fluorogenic peptide/trypsin coupled, fluorescence; in the data active = inhibition above about 26%, passing the limit was not always enough
Target sequence (O15379 whole entry, looked up): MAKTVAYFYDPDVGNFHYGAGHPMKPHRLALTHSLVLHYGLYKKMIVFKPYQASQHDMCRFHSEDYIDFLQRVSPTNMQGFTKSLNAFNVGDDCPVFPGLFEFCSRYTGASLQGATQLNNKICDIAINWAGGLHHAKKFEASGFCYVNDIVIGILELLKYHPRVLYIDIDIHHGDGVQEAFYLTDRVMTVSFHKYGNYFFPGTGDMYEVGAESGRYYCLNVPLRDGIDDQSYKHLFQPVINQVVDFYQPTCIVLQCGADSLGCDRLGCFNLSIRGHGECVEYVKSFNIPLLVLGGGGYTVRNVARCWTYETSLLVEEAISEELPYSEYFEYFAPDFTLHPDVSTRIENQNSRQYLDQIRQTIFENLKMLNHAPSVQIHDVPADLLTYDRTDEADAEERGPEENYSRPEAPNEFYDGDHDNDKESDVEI
LANA-H2B inh: blocks KSHV LANA binding to histone H2A/H2B. 320,000 compounds, 0.6% hits. AID 2629. cell-free LANA-H2A/H2B peptide, fluorescence polarization. inhibition, % (no concentration beside the values). Q9QR71; in the data active = inhibition mostly above about 10%, no sharp cut-off; inactive = mostly below about 6.7%
IDE inh: inhibitors of human insulin-degrading enzyme in cells. HEK cells, FAbetaB cleavage, fluorescence polarization. P14735. AID 434962. 320,000 compounds, 0.41% hits. inhibition, % at 5.59 µM;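 active = percent inhibition above the average of all tested compounds plus 3 SD, set per screening campaign, cut at about 16% in these data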;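 note: IDE supplied by intact live HEK cells; FP after avidin binding of uncleaved biotin substrate so inhibition keeps polarization high; 0% = DMSO wells and 100% = 60 µM reference IDE inhibitor Ii1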
SUMO Mot1 rescue: inhibitors of SUMOylation pathway: yeast Mot1-301 growth rescue. S. cerevisiae Mot1-301 growth rescue, ATP luminescence, 38.5C; percent above DMSO median, 100 means doubled. growth rescue, % at 18.8 µM. 320,000 compounds, 1% hits. AID 2716;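 active = every valid replicate shows activation above 250% relative to neutral control wells; inactive = the rest, any valid replicate at or below 250%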;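 note: OY570 slx delta 5 strain wells were the positive control but not used for scaling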
Mot1 SUMO dose: inhibits SUMO pathway, affecting Mot1-301 yeast growth. shares compounds with SUMO Mot1 rescue. S. cerevisiae Mot1-301 galactose growth, ATP luminescence, 24 h; -100 = growth of slx-deleted rescue strain. growth activity, percent, % at 42 µM. 2,300 tested, under 10 active. AID 493004;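 active = Signal drops as the depositor expects, and the fitted half-maximal dose is no more than ten times the top valid tested dose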;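 note: more negative values mean stronger growth rescue toward the control strain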
IDE cell inh cf: cellular human IDE inhibition, confirmation; 1,200 compounds, 51% hits; AID 435028; shares compounds with IDE inh; inhibition, % at 5.59 µM; HEK cells, FAbetaB cleavage, fluorescence polarization;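 active = mean inhibition across triplicate wells above the cutoff set by the earlier primary insulin-degrading enzyme screen, cut at about 16% in these data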;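 note: 0% = DMSO wells and 100% = 60 µM reference IDE inhibitor Ii1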
HEK293 tox: HEK cell cytotoxicity, counter-screen for IDE inhibitors; HEK293 cytotoxicity, ATP luminescence; inhibition, % at 5.59 µM; AID 449730; 1,200 compounds, 28% hits; shares compounds with IDE inh; in the data active = inhibition above about 22%;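 note: 0% = vehicle wells and 100% = reference cytotoxic drug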
The depositor's hits bear a star; · = not tested or not shown; + = active, no number; ! = a repeat was not active.

SMILES | IDE act | HDAC3 inh | LANA-H2B inh | IDE inh | SUMO Mot1 rescue | Mot1 SUMO dose | others
Cn1c(O)c(C(c2ccncc2)c2c(O)n(C)c(=S)n(C)c2=O)c(=O)n(C)c1=S | 0 | -1 | 0 | 7 | -3 | ·
Clc1cnc(Oc2ccc(Oc3ncc(Cl)cc3Cl)cc2)c(Cl)c1 | 5 | 5 | -1 | -1 | 623* | 0
C=C1C(C)C2C(Cc3ccccc3)NC(=O)C23OC(=O)/C=C/C(O)CCCC(C)C/C=C/C3C1O (stereo not given) | 5 | · | · | · | · | ·
CCOC(=O)c1c(C)n(Cc2ccccc2)c2ccc(OCC(O)CNC(C)(C)C)cc12 (stereo not given) | -19 | 0 | 3 | 38* | -7 | · | IDE cell inh cf=19*;HEK293 tox=18
COc1ccc(N2C(=O)/C(=C/c3ccc(N(C)C)o3)C(=O)NC2=S)cc1 | -17 | 9 | -21 | 16 | -19 | ·
CC(C)COC(=O)c1ccccc1C(=O)OCC(C)C | 1 | 0 | 0 | -5 | -13 | ·
CCOC(=O)c1cc(C(O)(C(=O)OC)C(F)(F)F)c(/N=C/N(C)C)o1 (stereo not given) | 8 | 10 | 3 | -1 | 11 | ·
Fc1ccc2c(c1)nnn2C1CCN(Cc2nnnn2C2CCCCC2)CC1 | 1 | 0 | 2 | -4 | 733* | 0
CC(=O)Nc1cc(C(=O)N2CCC3(CC2)OCCO3)ccc1Sc1ccc(C)cc1 | 7 | 1 | 0 | 2 | 8 | ·
Oc1ccccc1-[n+]1c(-c2ccccc2)cc(-c2ccccc2)c(O)c1-c1ccccc1 | 1 | 17 | -5 | 6 | 366* | ·
CCC12CN3CCN(CC(C3)/C1=N/NC(=O)c1ccncc1)C2 | 1 | 0 | -2 | 5 | 507* | 1
O=c1c2ccccc2nc(/C=C/c2ccc(O)cc2)n1-c1ccc(O)cc1 | -70 | 1 | -5 | 62* | 2 | · | IDE cell inh cf=133*;HEK293 tox=21
O=c1[nH]c(=O)n(Cc2ccccc2)c(O)c1/C=N/NCCO | · | 7 | 4 | 16* | 12 | · | IDE cell inh cf=2;HEK293 tox=6
COc1ccc(-c2nn(CCC#N)cc2C(=O)Nc2ccccc2Br)cc1 | -2 | 2 | -1 | 5 | -6 | ·
CC1CN(c2ccccn2)C(C)CN1C(=O)C(O)(c1ccccc1)c1ccccc1 (stereo not given) | -4 | · | · | · | · | ·
COc1ccc(-n2c(SC)nc3ccccc3c2=O)cc1 | 1 | -11 | 3 | 1 | -3 | ·
C[N+](C)(N)CCOC(=O)C(O)(c1ccccc1)C1CCCCC1 (stereo not given) | 5 | -8 | 7 | 1 | -14 | ·
Cn1c(O)c(C(c2ccccn2)c2c(O)n(C)c(=S)n(C)c2=O)c(=O)n(C)c1=S | 3 | 0 | 5 | -3 | 477* | 0
O=Cc1cn(Cc2ccccc2F)c2ccccc12 | 9 | 6 | -3 | 1 | + | 0
COC(=O)C1=C(c2ccc(C(C)=O)cc2)C[C@@H]2CC[C@H]1N2C(=O)NCc1ccc2c(c1)OCO2 | 0 | -5 | 2 | 4 | -15 | ·
O=Cc1cn(Cc2c(F)cccc2Cl)c2ccccc12 | 2 | 6 | -10 | 5 | 7 | ·
COc1ccc(-n2c(/C=C/c3ccc(O)cc3)nc3ccccc3c2=O)cc1 | -34 | -4 | 1 | 31* | -23 | · | IDE cell inh cf=76*;HEK293 tox=15
COc1cccc(-n2c(/C=C/c3ccc(O)c(O)c3)nc3ccccc3c2=O)c1 | -101 | 6 | 1 | 160* | 49 | · | IDE cell inh cf=26*;HEK293 tox=17
O=C1NC(=O)[C@]2(Cc3ccccc3N3CCN(c4ccccc4)CC32)C(=O)N1c1ccccc1 (stereo not given in full) | 1 | -7 | -1 | -2 | 16 | ·
CC(C)COc1ccc(Cc2c(O)[nH]c(=S)[nH]c2=O)cc1 | 8 | 0 | -2 | 1 | -3 | ·
SMILES | IDE act | HDAC3 inh | LANA-H2B inh | IDE inh | SUMO Mot1 rescue | Mot1 SUMO dose | others
COC(=O)C1=C(c2ccc(F)cc2OCc2ccccc2)C[C@@H]2CC[C@H]1N2C(=O)N1CCCC1 | 1 | 5 | -3 | 2 | 20 | ·
CN1C(=O)C(=Cc2ccc(N3CCCCC3)o2)C(=O)N(C)C1=S | -11 | -1 | -3 | 9 | 848* | 0
COc1ccc(-n2c(/C=C/c3ccc4c(c3)OCO4)nc3ccccc3c2=O)cc1 | 0 | 4 | 8 | 10 | 30 | ·
COc1ccc(C2=NS(=O)(=O)N(C)C(C(=O)N3CCC4(CC3)OCCO4)=C2)cc1OC | 5 | 7 | 1 | 3 | 188 | ·
CN1C2CCC1CC(OC(=O)c1ccc([N+](=O)[O-])cc1)C2 (stereo not given) | 6 | · | · | 0 | 474* | 0
N=c1c[n+](C2CCCCC2)[n-]o1 | 4 | -2 | 0 | 0 | 484* | 1
O=c1c2ccccc2nc(/C=C/c2ccc3c(c2)OCO3)n1-c1cccc(O)c1 | 6 | -2 | -5 | 4 | -6 | ·
COC(=O)C1=C(c2cccc3c2S(=O)(=O)c2ccccc2-3)C[C@@H]2CC[C@H]1N2C(=O)N1CCc2cc(OC)c(OC)cc2C1 | 1 | 2 | 3 | 2 | -13 | ·
CNS(=O)(=O)c1ccc(N=Cc2c(O)n(-c3ccc(C)cc3)c(=O)[nH]c2=O)cc1 | 0 | 0 | -1 | 6 | · | ·
[N-]=[N+]=NCCN1CCC(O)CCC1=O (stereo not given) | 0 | 4 | 1 | 7 | + | 0
COC(=O)C1=C(c2c(C)noc2C)C[C@@H]2CC[C@H]1N2C(=O)NC1Cc2ccccc2C1 | 2 | 1 | 0 | 0 | 17 | ·
CCN(CC)c1ccc(N=Cc2c(O)n(Cc3ccccc3)c(=O)[nH]c2=O)cc1 | -1 | 7 | 6 | 1 | 385*! | 0
CCN1/C(=C\C=C\C2=[N+](CC)c3ccccc3C2(C)C)C(C)(C)c2ccccc21 | -95 | 5 | -215 | 82* | 15 | · | IDE cell inh cf=173*;HEK293 tox=120*
CN1C(=O)NC(=O)[C@]2(Cc3ccccc3N3CCN(c4ccccc4)CC32)C1=O (stereo not given in full) | 8 | -2 | 0 | 0 | 663* | 1
CCOP(=O)(Cc1cc(C(=O)CC)c(C)o1)OCC | · | 7 | -1 | -1 | 658* | 0
Cc1ccccc1NC1=NCCCS1 | 0 | -3 | 0 | 0 | 469* | 0
Cc1cccc(NC(=O)COC(=O)c2cc(C)n(C3CC3)c2C)c1 | -1 | 10 | 0 | -2 | -8 | ·
CC(C)Oc1ccc(C2(C#N)CC[N+](C)(C)CC2)cc1 | 4 | 5 | 2 | -1 | 670* | 1
COC(=O)C1C2CC[C@@H](CC1OC(=O)c1ccccc1)N2 (stereo not given in full) | 3 | · | · | 4 | · | ·
